Screening results: PubChem, Sanford-Burnham Center for Chemical Genomics
This is a sample that favours compounds with a hit; in the whole collection about 31% have one here.
CYP2C9 inhib = blockers of cytochrome P450 2C9 activity – biochemical, luminescence, ADME assay, primary screen | P11712 | CYP2C9 Supersomes, luciferin-H conversion | inhibition, % at 5 µM | 96,000 tested, 20% active;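 active = blocking of liver enzyme CYP2C9 beyond about 50% at 5 µM, limit read from the data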
CYP2C19 activ = human CYP2C19 activators, primary screen, biochemical, luminescence. AID 1025, 2008. activation factor at 5 µM. recombinant CYP2C19, luciferin-H EGE luminescence; stronger effect = higher value; 0 = fully inhibited enzyme, 1 = untreated enzyme. 96,000 tested, under 10 active. Cytochrome P450 2C19 (Homo sapiens), P33261;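 active = activation factor of at least 2 at 5 µM in the primary screen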;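 also: 0 = wells with 2.5 mM tranylcypromine and 1 = vehicle-only wells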
CYP2C9 act = human CYP2C9 activators, primary screen, biochemical, luminescence. activation factor at 5 µM. recombinant CYP2C9, luciferin-H conversion; stronger effect = higher value; factor 1 = untreated enzyme, 0 = blocked. 96,000 tested, 1.4% active. Cytochrome P450 2C9 (Homo sapiens), P11712;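 active = activation factor of 2 or more for CYP2C9 at a 5 µM dose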;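 also: 0 = sulfaphenazole-blocked wells and 1 = vehicle-only wells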
PLAP act = PLAP enzyme activators, biochemical, luminescence, HTS; purified PLAP enzyme, luminescent substrate read-out; stronger effect = higher value; activation fold at 20 µM; 96,000 tested, 1.2% active; AID 696, 2007; in the data active = activation fold above about 2
Target sequence (P05187 whole entry, looked up): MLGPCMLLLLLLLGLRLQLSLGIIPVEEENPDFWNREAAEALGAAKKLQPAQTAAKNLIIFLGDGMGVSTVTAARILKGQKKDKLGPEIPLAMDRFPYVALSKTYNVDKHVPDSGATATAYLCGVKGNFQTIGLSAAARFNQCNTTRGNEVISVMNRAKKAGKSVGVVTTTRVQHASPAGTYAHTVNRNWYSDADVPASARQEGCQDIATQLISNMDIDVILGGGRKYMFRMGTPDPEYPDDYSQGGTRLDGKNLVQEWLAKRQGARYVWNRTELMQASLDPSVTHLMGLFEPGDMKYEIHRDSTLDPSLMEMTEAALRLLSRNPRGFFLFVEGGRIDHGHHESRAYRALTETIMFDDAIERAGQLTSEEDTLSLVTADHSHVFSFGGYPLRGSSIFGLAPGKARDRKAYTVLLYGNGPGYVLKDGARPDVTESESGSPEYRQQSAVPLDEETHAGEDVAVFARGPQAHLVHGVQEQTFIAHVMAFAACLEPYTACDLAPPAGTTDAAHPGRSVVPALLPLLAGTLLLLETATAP
CYP2C19 inhib = blockers of cytochrome P450 2C19 activity – biochemical, luminescence, ADME assay, primary screen; CYP2C19 Supersomes, luciferin-H EGE luminescence, 30 min; inhibition, % at 5 µM; 96,000 tested, 21% active;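 active = CYP2C19 inhibition above a set limit at 5 µM in the primary screen, cut at about 50% in these data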;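 also: plate controls were negative control wells for no effect and 2.5 mM tranylcypromine positive control for full effect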
An asterisk follows results filed as active.

SMILES	CYP2C9 inhib	CYP2C19 activ	CYP2C9 act	PLAP act	CYP2C19 inhib
O=C1C2C(c3ccccc3)C=CC(c3ccccc3)C2C(=O)N1CCCO (stereo not given)	82*	0.2	0.2	1.7	82*
O=C(COc1cc(O)c2c(=O)cc(-c3ccccc3)oc2c1)c1ccc(F)cc1	40	0.9	0.6	0.9	8
COc1ccc(S(=O)(=O)N2C3CCC2CC(NC(=O)NC2CCCCC2)C3)cc1 (stereo not given)	-46	0.6	1.5	1.1	38
CCN(CC(=O)O)S(=O)(=O)c1cc(Cl)ccc1Cl	-24	0.6	1.2	0.9	39
Cn1c(-c2ccc(CN3CCCCC3)o2)nc2ccccc21	2	1	1	1	5
Cc1cc(C)n2c(SCc3ccc(Cl)cc3Cl)nnc2n1	-56	0.3	1.6	1	70*
CC(C)C(NC(=O)c1cccs1)C(=O)NC1=NCCS1 (stereo not given)	27	0.5	0.7	0.8	54*
CCOc1cc(N(CC)CC)ccc1/C=C(/C#N)c1nc2ccccc2[nH]1	77*	0.4	0.2	0.6	56*
Cc1ccc(-c2nnc(SCC(=O)N3CCOCC3)nc2-c2ccc(C)cc2)cc1	33	0.9	0.7	1.6	14
CS(=O)(=O)N1CCC(C(=O)Nc2ccc(Cl)c(C(F)(F)F)c2)CC1	33	0.7	0.7	0.9	34
Cc1ccc2nc(SCC(=O)N(CC(C)C)c3c(N)n(CC(C)C)c(=O)[nH]c3=O)[nH]c2c1	10	0.7	0.9	2.3*	27
O=C(Nc1ccc(-c2nc3ccccc3[nH]2)cc1)C1CCCO1 (stereo not given)	-1	0.7	1	1.1	30
COC(=O)c1ccc2c(=O)n(NC(=O)C(c3ccccc3)c3ccccc3)c(=S)[nH]c2c1	62*	1	0.4	1.7	1
Cc1c(C(C)NC(=O)Nc2ccc(F)cc2F)cnn1C (stereo not given)	-16	1.2	1.2	1.1	-16
COc1cc(/C=C2/CCC/C(=C\c3cc(O)c(OC)c(Cl)c3)C2=O)cc(Cl)c1O	-55	0.8	1.6	0.3	20
COc1cccc(-c2cc(C(=O)Nc3c(C)nn(Cc4ccccc4)c3C)no2)c1	54*	0.7	0.5	0.9	27
Cc1cc(C)nc(SCCC(=O)N(C)C)n1	-10	1	1.1	0.9	-4
COc1cccc(CC(=O)Nc2nccs2)c1	13	0.6	0.9	0.9	41
c1ccc(C(c2c[nH]c3ccccc23)c2c[nH]c3ccccc23)nc1	95*	0.5	0.1	1	54*
N#Cc1nc(COc2cccc(Cl)c2)oc1NCc1ccco1	85*	0.5	0.2	1	50*
COC(=O)CSc1snnc1-c1ccc(Cl)cc1Cl	36	0.2	0.6	1	77*
O=C(COC(=O)c1ccccc1OCc1ccc(Cl)cc1)NC1CC1	62*	0.3	0.4	0.9	75*
Cc1c(CN(C)C)c2c(n1Cc1ccccc1)C(=O)c1ccccc1-2	-5	1	1	1.6	-1
Cc1ccccc1C(=O)c1cccn1CC(=O)NCC1CCCO1 (stereo not given)	4	0.9	1	1.1	10
CCSc1ccccc1C(=O)NCc1ccc(S(N)(=O)=O)cc1	8	1	0.9	0.8	3
SMILES	CYP2C9 inhib	CYP2C19 activ	CYP2C9 act	PLAP act	CYP2C19 inhib
CC1CCCC(NC(=O)COC(=O)c2ccc3ccccc3n2)C1C (stereo not given)	40	0.4	0.6	1	62*
O=C1COc2ccc(C(=O)CSc3nnc(-c4cccs4)n3Cc3ccccc3)cc2N1	63*	0.5	0.4	1.6	52*
Clc1ccc(-n2ncc3c(NCCCn4ccnc4)ncnc32)cc1	93*	0.1	0.1	1.3	95*
CCOc1ccc(CCNC(=O)CN2CCN(Cc3ccccc3F)C2=O)cc1OCC	17	1	0.8	1.3	5
O=C(NCc1cccnc1)C1CCN(S(=O)(=O)N2CCOCC2)CC1	3	0.9	1	1.2	13
O=C(Nc1ccccc1)N1CCN2C(=O)c3ccccc3C12c1ccccc1 (stereo not given)	96*	0.1	0	1.8	93*
COc1ccc(C)cc1NC(=O)CN1CCN(S(=O)(=O)c2ccc(Cl)cc2)CC1	65*	0.3	0.4	0.9	66*
Oc1ccc(Br)cc1-c1nc2cnccn2c1NC1CCCCC1	91*	0.2	0.1	1.6	77*
O=C(NC1CCSC1=O)c1ccccc1 (stereo not given)	8	1	0.9	1	1
COc1ccc2nc(SCc3nc(N)nc(Nc4ccccc4)n3)[nH]c2c1	98*	0.2	0	2.5*	81*
Cc1ccc2cc3c(NC(=O)c4ccco4)nn(CC(C)C)c3nc2c1	2	1	1	0.9	4
CCOC(=O)c1c(-c2ccc(OC)cc2)csc1NC(=O)CCN1C(=O)c2ccccc2C1=O	78*	0.4	0.2	1.2	55*
Cc1ccccc1NC(=O)C1CCCN1C(=O)NC1CCCCC1 (stereo not given)	-10	1.1	1.1	1.2	-9
O=C(CN1C(=O)COc2ccccc21)c1ccc(Cl)cc1	86*	0	0.1	0.7	98*
COc1ccc(-c2nnn(CC(=O)N(C3CCCC3)C(C)C(=O)NC3CCCC3)n2)cc1OC (stereo not given)	59*	0.2	0.4	1.7	81*
COC(=O)c1ccc(-n2nnnc2SCC(=O)Nc2cc(OC)ccc2OC)cc1	11	0.9	0.9	0.9	14
O=C(NCNC(=O)c1ccccc1)c1ccccc1	-3	0.1	1	0.9	94*
C(=C\c1ccccc1)/CSc1nnc(-c2cccnc2)o1	16	0.4	0.8	0.9	55*
COc1ccc(C(=O)N2c3ccccc3CC2C)cc1OC (stereo not given)	28	0.3	0.7	1.1	66*
O=C(C1CCC1)N1CCN(Cc2ccccc2)CC1	32	0.1	0.7	1.2	93*
O=c1[nH]c2ccccc2n1Cc1ccc(Cl)cc1	24	0.3	0.8	1.1	73*
Cc1c(Cl)cccc1N(CC(=O)N1CCCCCC1)S(C)(=O)=O	-8	0.6	1.1	1.1	38
CC(C)COC(=O)C(N)C(C(=O)OCC(C)C)c1ccccc1 (stereo not given)	30	0.8	0.7	1.3	16
CC1CCc2nn(CC(=O)NCCN3CCCCC3C)cc2C1 (stereo not given)	-1	0.9	1	1.4	10
N#CC1=C(N)SC(N)=C(C#N)C1c1ccnc2ccccc12	70*	0.8	0.3	1.1	24
